# Screens: PubChem, several laboratories
# The list is not random: actives were taken first. Their share in the collection is about 2.4%.
# MEKK3 PB1 HTS: MEKK3-MEK5 PB1 interaction, increase or decrease | actives 1.4% (n = 290,000) | AID 1529 | binding response (% of control), % at 10 µM | bead-based flow cytometry, Alexa488-MEK5 binding to MEKK3; actives lie on both sides; 0 = blocked by unlabeled MEK5, 100 = vehicle | Q99759;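 active = binding response more than 3 SD above or below the average of its plate-row segment, actives on both sides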;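 also: Alexa488 bead fluorescence after subtracting the streptavidin-only scavenger bead signal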
# Target sequence (Q99759 whole entry, looked up): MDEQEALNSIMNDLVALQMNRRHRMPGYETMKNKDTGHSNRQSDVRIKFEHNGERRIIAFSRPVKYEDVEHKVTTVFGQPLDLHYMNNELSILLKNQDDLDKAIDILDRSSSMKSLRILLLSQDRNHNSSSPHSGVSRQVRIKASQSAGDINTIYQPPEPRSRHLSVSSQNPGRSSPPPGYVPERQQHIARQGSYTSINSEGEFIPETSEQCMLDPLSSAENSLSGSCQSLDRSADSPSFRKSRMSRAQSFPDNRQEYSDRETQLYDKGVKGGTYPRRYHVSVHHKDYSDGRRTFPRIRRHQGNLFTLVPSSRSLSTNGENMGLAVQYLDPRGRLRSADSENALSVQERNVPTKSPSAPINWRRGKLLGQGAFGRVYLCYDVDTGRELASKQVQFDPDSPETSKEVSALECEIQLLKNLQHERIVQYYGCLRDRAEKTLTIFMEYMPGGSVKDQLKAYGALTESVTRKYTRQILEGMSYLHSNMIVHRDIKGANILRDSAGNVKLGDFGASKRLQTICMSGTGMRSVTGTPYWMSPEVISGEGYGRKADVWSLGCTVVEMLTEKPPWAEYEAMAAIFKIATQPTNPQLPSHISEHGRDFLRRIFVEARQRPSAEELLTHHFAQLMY
# MEKK2 WT-MEK5: raises or lowers MEK5 binding to wildtype human MEKK2 PB1 domain | bead flow cytometry, Alexa488-MEK5 binding to MEKK2 WT; actives lie on both sides | actives 1.1% (n = 290,000) | Q9Y2U5 | binding response (% of control), % at 10 µM; in the data active = binding response below about 67% or above about 130%
# Pf gametocyte: kills late stage P. falciparum gametocytes; P. falciparum stage V gametocytes, ATP luminescence, 24 h; inhibition, % at 10.9 µM; actives 0.065% (n = 150,000);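 active = inhibition above the mean plus 3 SD of compounds within the control limits, set per campaign, cut at about 38% in these data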;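 also: 0% = DMSO wells and 100% = medium only without gametocytes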
# MEKK2mut PB1 HTS: signal of MEK5 binding to mutant human MEKK2 PB1 domain; bead flow cytometry, Alexa488-MEK5 binding to MEKK2 mutant; percent response, % at 10 µM; actives 0.35% (n = 290,000); AID 1530; in the data active = percent response above about 24%, passing the limit was not always enough
# Arbovirus anti: blocks arbovirus infection; actives 0.37% (n = 200,000); arbovirus infection cell-based antiviral screen; AID 1251; inhibition, % at 10 µM; in the data active = inhibition above about 30%
# MEKK2wt confirm: raises or lowers MEK5 binding to wildtype human MEKK2, retest; bead flow cytometry, Alexa488-MEK5 binding to MEKK2 WT; actives lie on both sides; binding response (% of control), % at 10 µM; actives 2.4% (n = 5,900); shares compounds with MEKK3 PB1 HTS; in the data active = binding response below about 16% or above about 210%; inactive = in between
# MEKK2mut-MEK5: signal of MEK5 binding to mutant human MEKK2, retest. shares compounds with MEKK3 PB1 HTS. bead flow cytometry, Alexa488-MEK5 binding to MEKK2 mutant. actives 2% (n = 5,900). percent response, % at 10 µM; in the data active = percent response mostly above about 71%, no sharp cut-off; inactive = mostly below about 38%;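 also: higher means compound restores mutant binding toward wildtype level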
# MEKK3 confirm: MEKK3-MEK5 PB1 inhibition, single concentration confirmation. shares compounds with MEKK3 PB1 HTS. bead flow cytometry, Alexa488-MEK5 binding to MEKK3; active compounds read low. binding response (% of control), % at 10 µM. actives 1.8% (n = 5,900);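 active = binding response below 72% of control, or above a set upper limit, though filed actives all read lower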;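 also: 100% = DMSO only wells and 0% = binding blocked by excess unlabeled MEK5; lower values mean stronger disruption of MEK5 binding to MEKK3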
# * = called active by the depositor; · = no result given; [ ] = another dose, or the depositor's remark.
SMILES,MEKK3 PB1 HTS,MEKK2 WT-MEK5,Pf gametocyte,MEKK2mut PB1 HTS,Arbovirus anti,MEKK2wt confirm,MEKK2mut-MEK5,MEKK3 confirm
Cn1c(NC(=O)c2ccc(Cl)cc2)cc(=O)n(C)c1=O,136*,107,-12,0,19,104,-5,104
Nc1cc(Cl)ccc1Nc1ccncc1,99,101,·,4,·,·,·,·
S=C(NC1CCCCC1)N1CCN(Cc2ccccc2)CC1,143*,105,-15,2,-6,109,4,104
Cc1ccc(Sc2ccc(CN3CCCC3)cc2[N+](=O)[O-])cc1,98,134,-7,12,1,·,·,·
O=C(Nc1ccccc1)c1ccc(S(=O)(=O)N2CCOCC2)cc1,136*,135*,·,10,1,103,2,101
COc1ccc(OC)c(S(=O)(=O)N2CCC(NC(=O)c3ccccc3)CC2)c1,105,103,·,1,·,·,·,·
O=C(Nc1ccc(Cl)cc1)Nc1ccccc1CC[N+](=O)[O-],4.0*[inhibitor],6.0*[inhibitor],-8,-19,24,105,-3,100
O=C(Nc1ccccc1OCc1ccccc1)c1ccccc1Br,97,99,-6,-2,·,·,·,·
CCn1c(SCC(=O)c2c[nH]c3ccccc23)nc2cc(S(=O)(=O)N3CCOCC3)ccc21,96,62*[inhibitor],27,3,-5,104,1,104
CN(Cc1ccccc1)CC(O)COc1ccc(CNCCCOc2cccnc2)cc1 (centres undefined),101,139*,7,33,-31,144,34,110
CCOc1ccc(CN2CCC(n3nccc3NC(=O)c3ccccc3OC)CC2)cc1,102,102,·,4,·,·,·,·
CSc1ccc(/C=N/N2CCN(Cc3ccc(Cl)cc3)CC2)cc1,3.0*[inhibitor],4.0*[inhibitor],-26,-46,1,105,-1,103
COc1ccc(NC(=O)N2CCCC2C(=O)NCc2ccc(C)cc2)cc1 (centres undefined),73*[inhibitor],114,-5,62*,0,101,0,104
O=C(O)CCCC(=O)Nc1ccc(Oc2ncnc3cc(Cl)ccc23)nc1,128*,128,1,26,·,98,-1,99
Cc1cccc2sc(NC(=O)C3=NN(c4ccccc4)C(=O)CC3)nc12,98,95,-21,5,3,·,·,·
COc1ccc(NC(=O)C2CC(c3ccc(Cl)cc3)=NO2)cc1OC (centres undefined),99,103,-11,-1,·,·,·,·
CCOc1ccc(-c2csc(NC(=O)c3ccco3)n2)cc1,100,99,·,0,·,·,·,·
CN(C(=S)Nc1ccc(SC(F)F)cc1)c1ccc(O)cc1,133*,107,10,0,-3,113,6,102
C=CCN(C(=O)c1oc2c(Cl)cc(C)cc2c1C)C1CCS(=O)(=O)C1 (centres undefined),97,100,·,-1,·,·,·,·
CCN(CC)CCNC(=O)c1ccc(NC(=O)c2ccc(COc3ccccc3)cc2)cc1,101,162*,·,26*,·,168,31,106
Cn1c(=O)c(NCCO)c2c3c(cccc31)C(=O)c1ccccc1-2,104,98,-15,3,8,·,·,·
Cc1ccc(CSc2nnc(-c3ccncc3)n2C)cc1,106,106,·,3,1,·,·,·
COCC(C)(C)COS(N)(=O)=O,103,120,23,1,·,·,·,·
OC(COC1CCCCC1)CN1CCCCC1 (centres undefined),96,99,·,-3,·,·,·,·
CSc1ncccc1C(=O)N1CCN(S(=O)(=O)c2ccccc2)CC1,104,111,·,5,·,·,·,·
SMILES,MEKK3 PB1 HTS,MEKK2 WT-MEK5,Pf gametocyte,MEKK2mut PB1 HTS,Arbovirus anti,MEKK2wt confirm,MEKK2mut-MEK5,MEKK3 confirm
CCN(CC)CCOC(=O)c1ccc(NC(=O)c2cn(-c3ccccc3)nc2-c2cccs2)cc1,120,153*,·,8,-28,250*,92*,114
COCc1nnc(NS(=O)(=O)c2ccc(C)cc2)s1,0.0*[inhibitor],0.0*[inhibitor],8,-16,-4,99,-2,99
CCOC(=O)CC(=O)NC1(Cc2ccc(O)cc2)CCCCC1,72,68,1,-14,-1,·,·,·
CN(C1CCCCC1)S(=O)(=O)c1ccc(S(=O)(=O)N2CCN(C(=O)c3ccccc3F)CC2)cc1,144*,133,·,9,-3,106,4,106
O=[N+]([O-])c1c(Nc2ccc(O)cc2)cc(N2CCOCC2)c2nonc12,107,96,·,0,-7,·,·,·
COc1ccccc1CNC(=O)CS(=O)(=O)c1ccccc1,94,104,·,3,·,·,·,·
Clc1ccc2nc(N3CCNCC3)nc(-c3ccccc3)c2c1,103,152*,·,32,-32,108,0,102
O=C(Nc1ccnn1C1CCN(Cc2ccc(Cl)cc2)CC1)C1CCCC1,102,114,·,5,·,·,·,·
COc1ccc(/C=N/n2cnc3c([nH]c4ccc(C)cc43)c2=O)cc1CN1CCCC1,132*,159*,-30,36,·,122,16,101
NC(=O)COc1ccc(-c2noc(COc3ccccc3[N+](=O)[O-])n2)cc1,132*,119,8,1,12,96,1,100
C/C(=N/NC(=O)CNC(=O)c1ccccn1)c1cccc([N+](=O)[O-])c1,100,99,-5,1,0,·,·,·
Cc1nc2nc(SCC(=O)NCCCN3CCCCCC3)nn2c(C)c1Cc1ccccc1Cl,104,130,·,16,·,·,·,·
COC(=O)c1c(NC(=O)c2cccnc2)sc(C(=O)N(C)C)c1C,162*,109,6,1,-7,107,3,106
CC(C)(C)c1ccc(C2SCC(=O)N2c2cccc(C(=O)O)c2)cc1 (centres undefined),100,99,·,-2,·,·,·,·
COc1ccc(CN(C)CC(=O)Nc2cc(OC)c([N+](=O)[O-])cc2C)c(OC)c1,133*,106,·,0,22,111,5,100
COc1ccc(Cl)cc1NC(=O)NC(C)C,47*[inhibitor],54,2,-13,-7,100,-4,102
C[C@@H](NCCc1ccc(O)cc1)[C@@H](O)c1ccc(O)cc1,115,117,·,5,·,·,·,·
Nc1nn(-c2cccc(F)n2)cc1-c1ccccc1,111,102,-24,0,-5,·,·,·
COc1cc(/C=C(\C#N)C(=O)NCCc2ccccc2)cc(OC)c1O,101,105,-26,2,-4,·,·,·
CCCCc1ccc(-c2nc(N)n[nH]2)cc1,1.0*[inhibitor],2.0*[inhibitor],-6,-21,-4,106,5,103
